# Reference: ChEMBL document CHEMBL3988442, “University of Dundee, Small-Polar-MMV Screening Library” (2021)
# Where “and” joins values, the source holds several entries; their conditions need not be identical. Equal entries are not always repeated. For part of these data: Measured potencies and affinities stand elsewhere.
# What was measured:
# Parameters in all cases: scale not given: direction of the effect not stated beside the values
# [1] = biological target: Protein translocase subunit SecA (Escherichia coli (strain K12)) (UniProt P10408); assay: Assay to Identify E. coli SecA ATPase Inhibitors; format: functional; conditions: 30 µM
# Chain of Protein translocase subunit SecA (Escherichia coli (strain K12)) (P10408 whole entry): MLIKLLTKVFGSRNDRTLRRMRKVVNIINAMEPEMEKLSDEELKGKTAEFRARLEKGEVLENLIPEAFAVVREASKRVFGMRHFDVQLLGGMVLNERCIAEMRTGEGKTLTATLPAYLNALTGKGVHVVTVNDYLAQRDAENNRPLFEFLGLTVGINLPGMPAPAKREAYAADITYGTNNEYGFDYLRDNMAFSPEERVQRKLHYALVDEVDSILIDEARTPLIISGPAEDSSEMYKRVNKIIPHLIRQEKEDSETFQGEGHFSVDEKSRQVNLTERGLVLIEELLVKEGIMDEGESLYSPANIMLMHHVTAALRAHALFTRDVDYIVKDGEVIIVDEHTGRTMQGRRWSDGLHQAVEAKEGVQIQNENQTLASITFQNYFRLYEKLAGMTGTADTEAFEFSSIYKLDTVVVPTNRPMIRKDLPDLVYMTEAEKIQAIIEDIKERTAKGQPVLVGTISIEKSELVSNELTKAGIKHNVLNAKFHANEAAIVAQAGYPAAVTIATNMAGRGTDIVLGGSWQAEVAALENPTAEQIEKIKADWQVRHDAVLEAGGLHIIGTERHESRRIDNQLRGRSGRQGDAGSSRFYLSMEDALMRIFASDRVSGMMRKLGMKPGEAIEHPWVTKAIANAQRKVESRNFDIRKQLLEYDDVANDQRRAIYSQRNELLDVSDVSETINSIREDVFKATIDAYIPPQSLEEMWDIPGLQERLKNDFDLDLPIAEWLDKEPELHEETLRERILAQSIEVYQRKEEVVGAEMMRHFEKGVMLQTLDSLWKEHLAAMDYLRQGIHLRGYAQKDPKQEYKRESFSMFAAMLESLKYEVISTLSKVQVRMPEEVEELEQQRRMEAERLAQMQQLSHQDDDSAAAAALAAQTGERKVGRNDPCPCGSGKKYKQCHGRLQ
# [2] = biological target: T1, Ubiquitin-activating enzyme e1, putative (Leishmania donovani (strain BPK282A1)) (UniProt E9BSI1); assay: Leishmania donovani Ubiquitin Activating Enzyme (LdE1); format: functional; conditions: 30 µM
# T1 sequence (whole entry): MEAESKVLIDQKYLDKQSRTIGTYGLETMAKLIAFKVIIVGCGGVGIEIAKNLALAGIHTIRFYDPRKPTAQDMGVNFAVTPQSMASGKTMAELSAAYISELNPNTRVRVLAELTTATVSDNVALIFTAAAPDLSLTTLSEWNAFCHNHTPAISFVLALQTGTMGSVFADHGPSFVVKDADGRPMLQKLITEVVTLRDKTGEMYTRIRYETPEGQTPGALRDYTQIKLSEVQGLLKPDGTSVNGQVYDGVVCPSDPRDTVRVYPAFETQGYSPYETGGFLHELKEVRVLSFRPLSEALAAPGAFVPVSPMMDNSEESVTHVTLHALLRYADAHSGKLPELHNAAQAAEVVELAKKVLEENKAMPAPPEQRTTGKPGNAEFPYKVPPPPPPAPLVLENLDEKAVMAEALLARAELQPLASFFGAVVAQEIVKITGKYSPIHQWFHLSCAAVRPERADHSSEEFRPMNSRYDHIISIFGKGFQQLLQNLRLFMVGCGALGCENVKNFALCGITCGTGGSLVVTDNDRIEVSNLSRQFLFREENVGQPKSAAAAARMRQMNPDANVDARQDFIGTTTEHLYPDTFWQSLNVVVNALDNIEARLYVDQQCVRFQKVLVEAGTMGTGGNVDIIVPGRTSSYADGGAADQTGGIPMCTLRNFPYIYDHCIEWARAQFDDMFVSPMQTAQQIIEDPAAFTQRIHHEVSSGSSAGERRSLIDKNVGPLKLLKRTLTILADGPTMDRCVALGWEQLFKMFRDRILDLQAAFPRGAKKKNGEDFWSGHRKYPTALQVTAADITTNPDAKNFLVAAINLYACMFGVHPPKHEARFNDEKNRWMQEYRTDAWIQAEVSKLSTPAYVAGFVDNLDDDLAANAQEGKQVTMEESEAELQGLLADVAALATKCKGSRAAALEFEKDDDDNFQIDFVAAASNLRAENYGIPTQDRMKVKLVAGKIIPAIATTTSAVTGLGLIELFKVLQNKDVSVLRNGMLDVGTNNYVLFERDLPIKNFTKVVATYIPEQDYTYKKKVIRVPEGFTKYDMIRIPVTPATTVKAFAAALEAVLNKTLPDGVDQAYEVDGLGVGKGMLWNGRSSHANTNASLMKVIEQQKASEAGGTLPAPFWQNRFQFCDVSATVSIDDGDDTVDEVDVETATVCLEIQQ
# [3] = biological target: AMP-activated protein kinase, AMPK (Homo sapiens) (UniProt P54646+O43741+P54619+Q9UGJ0+Q9Y478+Q13131+Q9UGI9); assay: AMP-dependent Kinase enzyme assay. An in vitro enzyme assay that detects ADP turnover that is directly proportional to AMPK activity. This uses naive AMPK that is activated during the assay with MK-8722; format: functional; conditions: 30 µM
# [4] = biological target: Sialic acid-binding Ig-like lectin 9 (Homo sapiens) (UniProt Q9Y336); assay: Hs-Siglec9 ALPHAscreen SOP 20170721; conditions: 10 µM
# Chain of Sialic acid-binding Ig-like lectin 9 (Homo sapiens) (Q9Y336 whole entry): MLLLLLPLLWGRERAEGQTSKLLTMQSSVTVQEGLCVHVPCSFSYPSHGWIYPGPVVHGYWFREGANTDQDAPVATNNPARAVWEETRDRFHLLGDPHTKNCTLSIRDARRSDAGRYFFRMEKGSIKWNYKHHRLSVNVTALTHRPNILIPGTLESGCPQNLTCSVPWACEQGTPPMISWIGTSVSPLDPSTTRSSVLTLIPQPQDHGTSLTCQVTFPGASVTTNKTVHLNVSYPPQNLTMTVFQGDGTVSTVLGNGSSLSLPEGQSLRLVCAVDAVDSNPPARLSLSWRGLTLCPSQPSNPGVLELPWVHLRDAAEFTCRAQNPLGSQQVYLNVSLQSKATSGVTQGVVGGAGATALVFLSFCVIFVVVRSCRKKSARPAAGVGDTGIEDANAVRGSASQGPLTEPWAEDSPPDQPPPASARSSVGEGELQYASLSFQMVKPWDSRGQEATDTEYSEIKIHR
# Trypanosoma cruzi = assay: Trypanosoma cruzi phosphomannomutase and mannose-1-phosphate guanylyltransferase assay; format: functional; conditions: 10 µM
# [5] = biological target: T2, Arginase-2, mitochondrial (Homo sapiens) (UniProt P78540); assay: in vitro enzyme assay to detect the production of urea directly proportional to the activity of Arginase II; format: functional; further: in the data most compounds retested in dose-response had high values
# T2 sequence (whole entry): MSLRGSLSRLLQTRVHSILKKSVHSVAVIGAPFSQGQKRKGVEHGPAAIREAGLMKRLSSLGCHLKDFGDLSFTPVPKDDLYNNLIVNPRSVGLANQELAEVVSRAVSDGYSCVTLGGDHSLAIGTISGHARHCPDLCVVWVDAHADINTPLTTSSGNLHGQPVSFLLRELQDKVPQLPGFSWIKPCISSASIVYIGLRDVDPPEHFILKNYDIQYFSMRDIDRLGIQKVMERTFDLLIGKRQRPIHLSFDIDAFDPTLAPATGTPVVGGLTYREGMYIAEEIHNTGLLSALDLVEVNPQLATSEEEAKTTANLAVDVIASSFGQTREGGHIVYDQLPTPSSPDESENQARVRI
# [6] = biological target: T3, Proteasome subunit beta (Trypanosoma cruzi) (UniProt O96673); assay: Trypanosoma cruzi proteasome chymotrypsin-like activity (TcProtChymo) assay.; further: in the data most compounds retested in dose-response had high values; format: functional; conditions: 9.37 µM
# T3 sequence (whole entry): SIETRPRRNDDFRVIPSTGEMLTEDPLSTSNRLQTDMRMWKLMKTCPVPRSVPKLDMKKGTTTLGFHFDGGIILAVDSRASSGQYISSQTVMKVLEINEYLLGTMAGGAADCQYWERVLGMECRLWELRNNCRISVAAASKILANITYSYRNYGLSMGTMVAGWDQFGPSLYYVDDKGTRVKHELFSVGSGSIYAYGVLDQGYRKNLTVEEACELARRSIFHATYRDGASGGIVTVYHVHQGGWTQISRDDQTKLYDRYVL
# Homo sapiens = species on record: Homo sapiens; assay: To identify inhibition of the IFN signalling (Jak-Stat) pathway via expression of an eGFP reporter gene under the control of an IFN-stimulated response element (ISRE) containing MxA promoter.; format: functional; conditions: 30 µM
# [7] = biological target: T4, Tyrosyl-tRNA synthetase, putative (Trypanosoma cruzi (strain CL Brener)) (UniProt Q4DSP6); assay: Trypanosoma cruzi tyrosyl tRNA synthetase (TcYRS) _High Tyrosine SOP; format: functional; conditions: 30 µM; further: in the data most compounds retested in dose-response had high values
# T4 sequence (whole entry): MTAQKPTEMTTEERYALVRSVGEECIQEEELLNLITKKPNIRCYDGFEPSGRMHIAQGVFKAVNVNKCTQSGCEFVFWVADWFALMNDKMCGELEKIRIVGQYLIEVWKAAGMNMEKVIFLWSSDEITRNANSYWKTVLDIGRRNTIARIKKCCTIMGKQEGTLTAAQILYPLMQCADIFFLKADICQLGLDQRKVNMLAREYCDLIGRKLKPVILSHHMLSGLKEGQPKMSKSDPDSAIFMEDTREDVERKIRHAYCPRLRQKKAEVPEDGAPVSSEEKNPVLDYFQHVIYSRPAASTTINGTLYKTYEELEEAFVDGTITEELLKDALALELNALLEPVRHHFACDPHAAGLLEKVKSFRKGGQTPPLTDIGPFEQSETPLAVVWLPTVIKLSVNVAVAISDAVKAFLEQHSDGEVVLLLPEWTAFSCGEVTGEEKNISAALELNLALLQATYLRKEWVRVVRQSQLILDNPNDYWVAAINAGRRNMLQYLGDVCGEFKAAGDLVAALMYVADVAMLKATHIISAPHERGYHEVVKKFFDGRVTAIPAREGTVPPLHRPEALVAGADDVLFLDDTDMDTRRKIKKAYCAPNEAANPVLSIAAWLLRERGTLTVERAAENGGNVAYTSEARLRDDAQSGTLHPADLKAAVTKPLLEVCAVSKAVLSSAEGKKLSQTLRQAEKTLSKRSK
# [8] = biological target: T4, Tyrosyl-tRNA synthetase, putative (Trypanosoma cruzi (strain CL Brener)); assay: Trypanosoma cruzi tyrosyl tRNA synthetase (TcYRS) SOP; format: functional; conditions: 30 µM
# [9] = biological target: Chromo domain-containing protein 1 (Saccharomyces cerevisiae (strain ATCC 204508 / S288c) (Baker's yeast)) (UniProt P32657); assay: ScCHD-1 Enzyme Inhibition Assay; format: functional; conditions: 30 µM; further: in the data most compounds retested in dose-response had high values
# Chain of Chromo domain-containing protein 1 (Saccharomyces cerevisiae (strain ATCC 204508 / S288c) (Baker's yeast)) (P32657 whole entry, the tested form may be a part): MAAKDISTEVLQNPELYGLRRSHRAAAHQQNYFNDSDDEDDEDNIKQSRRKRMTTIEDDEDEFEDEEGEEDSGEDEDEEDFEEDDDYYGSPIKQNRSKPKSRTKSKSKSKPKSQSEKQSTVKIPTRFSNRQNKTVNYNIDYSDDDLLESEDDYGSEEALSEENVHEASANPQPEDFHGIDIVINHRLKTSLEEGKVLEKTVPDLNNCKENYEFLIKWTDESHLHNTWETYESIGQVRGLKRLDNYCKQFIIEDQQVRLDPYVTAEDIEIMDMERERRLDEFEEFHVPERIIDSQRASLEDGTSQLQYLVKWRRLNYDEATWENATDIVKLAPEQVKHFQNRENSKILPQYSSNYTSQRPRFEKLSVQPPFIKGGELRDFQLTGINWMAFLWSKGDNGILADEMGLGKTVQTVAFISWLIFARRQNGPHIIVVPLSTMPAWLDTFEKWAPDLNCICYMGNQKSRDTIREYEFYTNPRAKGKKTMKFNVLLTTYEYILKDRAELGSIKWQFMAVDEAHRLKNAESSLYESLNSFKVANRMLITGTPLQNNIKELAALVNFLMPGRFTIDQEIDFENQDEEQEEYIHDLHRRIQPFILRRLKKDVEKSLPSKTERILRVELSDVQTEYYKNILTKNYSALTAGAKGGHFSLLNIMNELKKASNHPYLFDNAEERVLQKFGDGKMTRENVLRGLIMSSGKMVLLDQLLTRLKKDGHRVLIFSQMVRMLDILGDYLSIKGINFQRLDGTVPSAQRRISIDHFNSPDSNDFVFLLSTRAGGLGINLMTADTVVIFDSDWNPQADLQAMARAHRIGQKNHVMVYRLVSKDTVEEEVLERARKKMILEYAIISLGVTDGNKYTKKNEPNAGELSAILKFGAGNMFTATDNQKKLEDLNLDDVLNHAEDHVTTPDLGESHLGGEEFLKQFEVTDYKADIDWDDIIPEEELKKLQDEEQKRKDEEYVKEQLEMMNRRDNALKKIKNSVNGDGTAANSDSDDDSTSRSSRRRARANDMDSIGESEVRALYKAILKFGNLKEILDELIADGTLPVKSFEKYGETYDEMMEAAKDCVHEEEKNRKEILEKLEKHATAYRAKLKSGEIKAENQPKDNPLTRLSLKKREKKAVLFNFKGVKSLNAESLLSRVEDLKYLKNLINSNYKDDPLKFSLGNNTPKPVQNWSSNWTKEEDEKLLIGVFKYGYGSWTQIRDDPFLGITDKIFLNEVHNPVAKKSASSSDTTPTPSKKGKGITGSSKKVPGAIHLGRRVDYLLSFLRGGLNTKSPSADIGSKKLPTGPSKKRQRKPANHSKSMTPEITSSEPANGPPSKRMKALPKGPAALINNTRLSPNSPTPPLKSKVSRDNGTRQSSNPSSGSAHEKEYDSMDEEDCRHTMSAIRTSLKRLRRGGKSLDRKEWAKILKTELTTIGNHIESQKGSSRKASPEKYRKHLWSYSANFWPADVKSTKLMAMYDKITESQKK
# N/A = assay: Trypanosoma cruzi proteasome luciferase counter-screen; format: functional; conditions: 9.37 µM
Structure (SMILES),Percent Effect [1] [%],Percent Effect [2] [%],Percent Effect [3] [%],Percent Effect [4] [%],Percent Effect (Trypanosoma cruzi) [%],Percent Effect ([5]; 30 µM) [%],Percent Effect ([5]; 33.3 µM) [%],Percent Effect [6],Percent Effect (Homo sapiens) [%],Percent Effect [7] [%],Percent Effect [8] [%],Percent Effect [9] [%],Percent Effect (N/A)
Cc1ccccc1-c1cncc(C2CCN(C(=O)CN(C)C)CC2)n1,-4.06,6.76,14.4,-6.59,-4.74,-1.62,-8.59,9.83%,19.1,0,1.3,-14.4,–
CN(Cc1cccnc1)C1CC2(CCN(c3ccccn3)CC2)C1,-2.7,13.3,11,-6.68,-5.12,3.78,-1.17,3.26%,27.4,7.45,16.7,-5.79,–
CC1CCN(S(=O)(=O)c2cccn(CC(=O)N3CCOCC3)c2=O)CC1,-2.79,9.33,5.14,0.129,-4.91,3.78,-3.7,7.02%,0.032,1.06,2.56,-7.85,–
O=C(Nc1ccc(F)c(Br)c1)N1CCCC1,-2.64,-2.7,4.93,-0.317,-4.49,–,2.92,53.1% and 53% and 53.3%,18.2,-34.6,3.66,-3.18,8.61% and 7.62%
Cc1cnn(CC2CN(c3cnc4ccccc4n3)CCO2)c1 (stereo not drawn),-8.32,15.2,2.77,14.7,12,–,-4.56,38.1% and 39.2% and 44.7%,14.6,4.43,21.5,-12.5,20.3% and 14.5%
CN(C)C(=O)CNC(=O)c1cc(Br)c2c(c1)OCCO2,-5.71,8,-2.43,7.31,4.58,4.87,1.56,21.6%,-10.2,7.1,18.5,-4.33,–
Cc1ccc(CNCc2nnc3n2CC(C(F)(F)F)CC3)cc1 (stereo not drawn),-0.646,18.9,-2.64,4.4,3.23,-11.3,-3.23,8.5%,11.6,5.38,13.6,-11.9,–
O=C(O)c1ccc(F)c(S(=O)(=O)Nc2ccc(-n3cccn3)c(Cl)c2)c1,-5.92,-2.67,-7.61,-0.566,-2.63,–,0,16.3% and 16.5% and 41.1%,-13.3,-1.64,1.24,-4.16,15.6% and 20.6%
O=C(Cn1nc2c(cc1=O)CCCC2)N[C@@H](Cc1ccccc1)C(=O)O,0.621,9.33,0.52,-1.3,0.197,0.54,0.88,16.1%,24.4,5.29,12.8,-9.91,–
COc1ccccc1Oc1ncccc1CNC(=O)[C@@H](C)NC(C)=O,-1.21,-4.17,-4.59,-7.34,-3.98,4.87,2.21,-0.526%,2.14,2.1,-2.56,2.74,–
CCn1c(Nc2ccccc2OC)nc2c(C)nn(C)c2c1=O,-1.82,6.67,3.08,-2.73,-6.88,-9.19,-4.4,16.3%,10.6,8.47,10.3,-10.1,–
Cn1cc(CN(Cc2ccccc2)CC(O)c2cccs2)cn1 (stereo not drawn),-2.22,2.7,-1.93,9.64,7.14,7.03,-1.74,7.81%,1.28,-1.07,-13.6,-8.54,–
COc1ccc(C(=O)N2C[C@@H](C(=O)O)[C@H](c3ccccc3C)C2)c(O)c1,-5.13,5.41,-4.36,32,1.86,4.87,-0.248,9.53%,-12.1,6.45,16.1,-2.87,–
O=C(Cn1nc2c(cc1=O)CCCC2)N[C@@H](C(=O)O)c1ccccc1,-1.59,9.33,0.931,7.75,3.34,8.11,0.176,12.2%,14.1,10.6,20.5,-5.57,–
Cc1cc(CNC(=O)N2CCN(c3ccccc3)CC2)no1,-3.75,5.41,2.37,0.348,0,3.78,4.17,10.6%,-2.92,9.9,3.66,-1.36,–
Cc1nc(C2CCCN2C(=O)CNS(C)(=O)=O)no1 (stereo not drawn),-2.65,5.33,-7.92,-1.69,-0.876,-12.4,0,10.5%,5.88,7.1,18.5,-12.8,–
Cn1cc(CN2C[C@@H]3COC[C@]3(C(=O)NCc3ccccn3)C2)cn1,-3.43,5.33,0.406,6.2,0.772,-0.54,-54.3,4.62%,-8.11,2.08,2.5,-5.35,–
Cc1ccc([C@@H]2CN(S(=O)(=O)c3cccs3)C[C@H]2N(C)C)cc1,-5.74,2.7,-3.82,22.9,2.25,-0.54,-0.744,0.944%,22.4,3.23,13.6,-3.75,–
Cc1ccc(NC2CCN(C(=O)CCc3ccco3)CC2)nn1,-5.56,2.7,6.46,1.2,0.836,–,0.554,21.9% and 32.9% and 29.3%,8.89,11.9,-1.22,0.23,-1.73% and 1.88%
